Compounds without any hit were thinned out: in the full panel of roughly 83,000, 20% have a hit.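 Activity criterion: percent growth below 10, measured after cells in 96-well plates were exposed to a single compound concentration for 48 hours.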 Values without a mark were called inactive. Calls of active or inactive are those of the source.

This experiment concerns NCI-H23 lung. As to the kind of experiment: NCI-60 one-dose screen, 48 h (100 = growth as untreated, 0 = no growth, -100 = all killed). The following applies: 10 µM. On the procedure: Growth inhibition of the NCI-H23 human Non-Small Cell Lung tumor cell line is measured as a screen for anti-cancer activity. Cells are grown in 96 well plates and exposed to the test compound for 48 hours. Compounds are tested at a single concentration, which is 10^-5 M for most compounds. The reported endpoint is percent growth (GI% or GIPRCNT), where numbers from 0 - 100% represent growth inhibition, and numbers from -100% - 0 represent cell death. For example, a value of 40 represents 60% growth inhibition. A value of 0 means no net growth occurred over the course of the experiment. A value of -40 indicates 40% of cells at the beginning of the experiment died by the end of the experiment. A value of -100 means all cells are dead at the end of the experiment.
NCI-60 Human Tumor Cell Lines Screen was performed using the standard one-dose NCI protocol, which is described in more detail at https://dtp.cancer.gov/discovery_development/nci-60/default.htm.
Compounds with GIPRCNT values below 10 were considered active. Activity score was based on GIPRCNT using the following formula: […]
Score is 0 for GIPRCNT values of 100 or above, 50 for GIPRCNT values of 0, and 100 for GIPRCNT values of -100.
As for `CC(=O)Nc1ccc(-n2cnc3cc(-c4ccc(O)cc4)ccc32)cc1F`, the growth was 49.2%.
In the case of `COc1cccc(/C=C2\N=C(C)N(CCc3ccc(S(N)(=O)=O)cc3)C2=O)c1` it was 102%; in that of `Cc1ccc(-c2nc3ccc(C(=O)N=Nc4c(O)[nH]c5ccc(Cl)cc45)cc3[nH]2)cc1`, -83.8% (active); in that of `O=C(NO)c1ccc(CN2CCN(c3nc(-c4ccccc4)c4ccccc4n3)CC2)cc1`, -5.08% (active).
In the case of `[2H]C([2H])([2H])Oc1ccc2ncc(C#Cc3cncc(C(=O)Nc4ccc(CN5CCN(C)CC5)c(C(F)(F)F)c4)c3)n2n1` it was -80.5% (active).
In the case of `O=C(Cc1ccc2c(c1)CN(C1CCC(=O)NC1=O)C2=O)NCc1cccc2ccccc12` (stereo not given) it was 12.7%.
For the compound `O=C1Nc2cc(Cl)ccc2/C1=C/c1cccc(OCc2ccccc2)c1`, the growth was 11.9%.
As for `COC1=C[C@@]23CCC(=O)N2CCc2cc4c(cc2[C@H]3[C@H]1OC(=O)C(C)(C)O)OCO4`, the growth is 95.6%.
As to `CC(=O)Nc1nc(-c2ccc(N3CCN(C)CC3)c(NS(=O)(=O)c3ccc(C(F)(F)F)cc3)c2)cs1`, the growth is 55.8%.
In the case of `Cc1cc(=O)oc2cc(OCCCCOc3ccc(/C=C/C(=O)Nc4ccc(F)c(Cl)c4)cc3)ccc12` it was 87%; in that of `C=C1CCC2C3(C)COC(c4cc(F)cc(F)c4)OC3CCC2(C)C1C/C=C1/C(=O)OCC1O` (stereo not given), -39.2% (active).
In the case of `O=C(Nc1nc2ccc([N+](=O)[O-])cc2s1)Nc1cc(Cl)ccc1I` it was -53.2% (active); in that of `CN1C(=O)/C(=C/c2nccs2)SC1=S`, 80.8%.
In the case of `CO[C@@H]1CSS[C@H]1Cn1nc(-c2ccc(Oc3ccccc3)cc2)c2c(N)ncnc21` it was 63.5%; in that of `Cc1cc(=O)oc2cc(OCCCCOc3ccc(/C=C/C(=O)Nc4ccccc4[N+](=O)[O-])cc3)ccc12`, 98.8%.
Consider `COc1ccc2[nH]c(O)c(N=NC(=O)COc3ccc(NC(=O)Nc4ccc(Cl)cc4)cc3)c2c1`, for which the growth was -40.4% (active).
In the case of `C#CCNC(=O)[C@]12CCC(C)(C)C[C@H]1C1=CC[C@@H]3[C@@](C)(CCC#N)[C@H](C(=C)C)CC[C@@]3(C)[C@]1(C)CC2` it was 58.2%.
Regarding `C/C(=N\NC(N)=S)c1ccc(Nc2nc(SC(C)C)nc(-c3ccccc3)c2C#N)cc1`, the growth was 52.5%.
In the case of `O=C1Nc2ccc(Cl)cc2/C1=C/c1ccc(OCc2ccccn2)cc1` it was 62.2%.
In the case of `CC(=O)OC[C@@]1(C)C2CC[C@]3(C)C(CC=C4C5CC(C)(C)CC[C@]5(C(=O)Nc5ccccc5)CC[C@]43C)[C@@]2(C)C[C@@H](OC(C)=O)[C@@H]1OC(C)=O` (stereo not given in full) it was 40.2%.
In the case of `COC(=O)C[C@](O)(CCCC(C)(C)O)C(=O)O[C@H]1C(OC)=C[C@@]23CCC(=O)N2CCc2cc4c(cc2[C@@H]13)OCO4` it was 101%; in that of `CCOC(=O)C1=C(N)N(c2ccccc2)C2=C(C(=O)CC(C)(C)C2)C1c1ccc(Cl)cc1` (stereo not given), 48.9%; in that of `O=C(N=Nc1c(O)[nH]c2ccc(Br)cc12)c1ccc2nc(-c3ccccc3)[nH]c2c1`, -66.1% (active).
Turning to `O=C(c1ccc(O)cc1)C1[C@H](c2ccc(Br)cc2)[C@@H](c2ccccc2)NC12C(=O)Nc1ccc(Br)cc12` (stereo not given in full), the growth is -54.4% (active).
In the case of `CCCn1c(=O)c2[nH]c(-c3ccc(OCc4nc5ccc(C)cc5[nH]4)cc3)nc2n(CCC)c1=O` it was 25.3%; in that of `Nc1nc(-c2ccccc2)cs1`, 42%; in that of `COC(=O)CC1CC1C1Cc2c(nc(N(C)S(C)(=O)=O)nc2C(C)C)-c2ccc(F)cc21` (stereo not given), 69.1%.
For the compound `O=c1c2ccccc2nc(COc2ccccc2)n1/N=C/c1ccc(N2CCOCC2)cc1`, the growth was 59.2%.
`CN1CCN(c2ccc(Nc3nc(NCCCNC(=O)c4ccccc4)c4sccc4n3)cc2)CC1`: the growth is 82.5%.
In the case of `CN1CCCN(Cc2ccc(C(=O)Nc3cccc(Nc4ccc5cc(O)ccc5n4)c3)cc2C(F)(F)F)CC1` it was 68.8%; in that of `O=C(CSc1nnc(-c2c[nH]c3ccccc23)n1-c1ccccc1)Nc1ccc(C(=O)/C=C/c2cccc([N+](=O)[O-])c2)cc1`, 86.2%; in that of `O=C1N/C(=N\c2nccs2)S/C1=C\c1cccs1`, 38.1%.
In the case of `Cc1ccc(-c2cc(C(=O)N=Nc3c(O)[nH]c4ccccc34)c3ccccc3n2)cc1` it was 31.8%; in that of `O=C(c1ccc(-n2c(=O)[nH]c3ccccc3c2=O)cc1)N1CCOCC1`, 116%.
In the case of `CN1CCN(c2ccc(C(=O)/C=C/c3ccc(OC(F)F)cc3)cc2)CC1` it was 27.8%; in that of `Cc1noc2c(Cc3ccccc3)nn(CC(=O)N/N=C/c3ccc(F)cc3)c(=O)c12`, 78.4%.
Consider `Cc1ccc(C(=O)NCCCNc2nc(Nc3ccc(N4CCN(C)CC4)cc3)nc3ccsc23)cc1`, for which the growth is 53.4%.
In the case of `CC(C)NC(=O)c1cc(-c2ccc(NC(=O)Nc3ccc(N4CCN(C)CC4)c(C(F)(F)F)c3)cc2)nc2cccnc12` it was -84.6% (active); in that of `CCCn1c(O)c(N=Nc2nc(-c3cc4ccccc4oc3=O)cs2)c2cc(Br)ccc21`, 94.8%.
For `CC(=O)Nc1nc(-c2ccc(N3CCN(C)CC3)c(NS(=O)(=O)c3cccc4c(N(C)C)cccc34)c2)cs1`, the growth is 58.1%.
